# Measurements from PubChem BioAssay.
# For part of these data: Entries with a potency or affinity are not part of this list. Activity calls are given as the source filed them.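 Rule for the calls, unless noted: active = earlier screen potentiator hit that boosts the TRPC4 ion channel at some dose, with a dose response; inactive = no potentiation, no dose response, or not a prior hit.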
# How the values were obtained:
# [1] = tested on: TRPC4 beta (transient receptor potential cation channel C4), mouse; experiment: activators of mouse TRPC4 channel, confirmation, cell-based, Fluo4 calcium, HEK293 TRPC4beta/mu-opioid, duplicates, 10 µM (AID 2426;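 active = fluorescence ratio normalized to control raised more than 50% in primary screen plus both repeat runs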;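 for activation: percent rise of integrated ratio over buffer wells lacking compound which define 0%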); conditions: Fluo4 calcium fluorescence, at 10 µM; stronger effect = higher value
# [2] = tested on: transient receptor potential cation channel C4 beta (TRPC4), mouse; experiment: activators of mouse TRPC4 channel, confirmation, cell-based, second round, Fluo4, HEK293 TRPC4beta/mu-opioid, 1 µM (AID 2461;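 active = primary screen active and over 50% activation in each of two duplicate runs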); conditions: Fluo4 calcium fluorescence, at 1 µM; stronger effect = higher value
# [3] = tested on: TRPC4 (transient receptor potential cation channel C4 beta), mouse; experiment: positive allosteric modulators of mouse TRPC4, confirmation, cell-based, second round, Fluo-4, HEK293 TRPC4beta/mu-opioid, 1 µM (AID 2554;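 active = primary screen hit whose fluorescence ratio, in both repeats, exceeds the weak agonist control mean by 3 SD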); conditions: DAMGO EC20, Fluo-4 calcium flux, at 1 µM; stronger effect = higher value
# [4] = tested on: TRPC4 beta (transient receptor potential cation channel C4), mouse; experiment: positive allosteric modulators of mouse TRPC4, confirmation, cell-based, Fluo-4, HEK293 TRPC4beta/mu-opioid (AID 2555;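 active = primary screen hit whose calcium fluorescence ratio, in both repeats, exceeds the weak agonist control mean by 3 SD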); conditions: DAMGO EC20, Fluo-4 calcium flux, at 10 µM; stronger effect = higher value
# [5] = biological target: Short transient receptor potential channel 4 (Mus musculus) (UniProt Q9QUQ5); experiment: inhibitors of mouse TRPC4 channel, confirmation, cell-based, Fluo4, HEK293 TRPC4beta/mu-opioid (AID 2636;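 active = calcium signal cut by more than 3 SD below the full-agonist control yet still positive, in both repeats and the earlier primary screen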); conditions: DAMGO, Fluo4 calcium flux, at 10 µM; stronger effect = higher value
# Chain of Short transient receptor potential channel 4 (Mus musculus) (Q9QUQ5 whole entry, looked up): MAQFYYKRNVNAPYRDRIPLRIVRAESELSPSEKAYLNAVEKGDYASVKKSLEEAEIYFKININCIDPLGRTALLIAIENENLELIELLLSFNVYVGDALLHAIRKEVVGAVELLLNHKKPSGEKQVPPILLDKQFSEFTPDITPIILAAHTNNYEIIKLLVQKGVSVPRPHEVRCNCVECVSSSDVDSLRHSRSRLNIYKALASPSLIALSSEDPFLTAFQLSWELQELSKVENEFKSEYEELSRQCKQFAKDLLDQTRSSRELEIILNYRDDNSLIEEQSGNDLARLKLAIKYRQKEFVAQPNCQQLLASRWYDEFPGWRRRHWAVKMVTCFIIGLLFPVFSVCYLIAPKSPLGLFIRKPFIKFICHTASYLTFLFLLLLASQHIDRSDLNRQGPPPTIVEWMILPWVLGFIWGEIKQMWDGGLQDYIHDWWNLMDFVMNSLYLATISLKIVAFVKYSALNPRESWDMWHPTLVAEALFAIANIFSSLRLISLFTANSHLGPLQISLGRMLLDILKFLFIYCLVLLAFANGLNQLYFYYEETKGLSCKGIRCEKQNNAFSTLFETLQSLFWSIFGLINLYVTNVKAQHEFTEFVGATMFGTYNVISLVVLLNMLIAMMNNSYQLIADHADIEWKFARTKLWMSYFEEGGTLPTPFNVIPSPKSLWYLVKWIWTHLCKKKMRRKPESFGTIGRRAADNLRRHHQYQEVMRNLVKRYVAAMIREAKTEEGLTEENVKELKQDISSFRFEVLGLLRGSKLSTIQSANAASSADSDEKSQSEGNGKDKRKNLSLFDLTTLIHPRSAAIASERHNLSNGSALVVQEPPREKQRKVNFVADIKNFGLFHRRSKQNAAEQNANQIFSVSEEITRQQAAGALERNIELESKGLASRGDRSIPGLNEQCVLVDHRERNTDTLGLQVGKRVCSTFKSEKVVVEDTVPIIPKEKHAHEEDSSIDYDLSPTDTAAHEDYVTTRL
# [6] = biological target: Short transient receptor potential channel 4 (Mus musculus) (UniProt Q9QUQ5); experiment: inhibitors of mouse TRPC4 channel, confirmation, cell-based, second round, Fluo4, HEK293 TRPC4beta/mu-opioid, 1 µM (AID 2637;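 active = calcium signal ratio cut to more than 3 SD under the fully stimulated control mean yet still positive, in both repeats and the primary screen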;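 for inhibition: percent of integrated ratio relative to wells lacking test compound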); conditions: Fluo4 calcium flux, DAMGO, at 1 µM; stronger effect = higher value
# [7] = biological target: Short transient receptor potential channel 4 (Mus musculus) (UniProt Q9QUQ5); experiment: mouse TRPC4 channel activators, dose response, cell-based, HEK293 TRPC4/mu-opioid, Fluo-4 calcium (AID 434937;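 active = primary screen activator hit with a dose response curve and TRPC4 channel activation at any tested dose; inactive = no activation, no dose response, or not a primary hit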)
# [8] = biological target: Short transient receptor potential channel 4 (Mus musculus) (UniProt Q9QUQ5); experiment: TRPC4 positive allosteric modulators, dose response, cell-based, HEK293 TRPC4/mu-opioid, Fluo-4 calcium, EC20 DAMGO (AID 434941);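 note: calcium entry triggered by an EC20 dose of DAMGO at the co-expressed mu-opioid receptor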
# [9] = biological target: Short transient receptor potential channel 4 (Mus musculus) (UniProt Q9QUQ5); experiment: mouse TRPC4 channel inhibitors, dose response, cell-based, HEK293 TRPC4/mu-opioid, Fluo-4 calcium (AID 434942;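 active = primary screen inhibitor hit that blocks the TRPC4 channel at some tested dose, yielding a dose curve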)
# [10] = biological target: Short transient receptor potential channel 6 (Mus musculus) (UniProt Q61143); experiment: inhibition of mouse TRPC6 channel, confirmation, selectivity assay for TRPC4 inhibitor project, cell-based, HEK293, membrane potential dye, duplicate (AID 434948;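 active = active in primary screen and both duplicates, each dropping signal beyond three positive-control SD with fluorescence still positive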); conditions: HEK293 TRPC6, membrane potential dye fluorescence, at 10 µM, stimulated with maximal-effect acetylcholine; stronger effect = higher value
# Chain of Short transient receptor potential channel 6 (Mus musculus) (Q61143 whole entry, looked up): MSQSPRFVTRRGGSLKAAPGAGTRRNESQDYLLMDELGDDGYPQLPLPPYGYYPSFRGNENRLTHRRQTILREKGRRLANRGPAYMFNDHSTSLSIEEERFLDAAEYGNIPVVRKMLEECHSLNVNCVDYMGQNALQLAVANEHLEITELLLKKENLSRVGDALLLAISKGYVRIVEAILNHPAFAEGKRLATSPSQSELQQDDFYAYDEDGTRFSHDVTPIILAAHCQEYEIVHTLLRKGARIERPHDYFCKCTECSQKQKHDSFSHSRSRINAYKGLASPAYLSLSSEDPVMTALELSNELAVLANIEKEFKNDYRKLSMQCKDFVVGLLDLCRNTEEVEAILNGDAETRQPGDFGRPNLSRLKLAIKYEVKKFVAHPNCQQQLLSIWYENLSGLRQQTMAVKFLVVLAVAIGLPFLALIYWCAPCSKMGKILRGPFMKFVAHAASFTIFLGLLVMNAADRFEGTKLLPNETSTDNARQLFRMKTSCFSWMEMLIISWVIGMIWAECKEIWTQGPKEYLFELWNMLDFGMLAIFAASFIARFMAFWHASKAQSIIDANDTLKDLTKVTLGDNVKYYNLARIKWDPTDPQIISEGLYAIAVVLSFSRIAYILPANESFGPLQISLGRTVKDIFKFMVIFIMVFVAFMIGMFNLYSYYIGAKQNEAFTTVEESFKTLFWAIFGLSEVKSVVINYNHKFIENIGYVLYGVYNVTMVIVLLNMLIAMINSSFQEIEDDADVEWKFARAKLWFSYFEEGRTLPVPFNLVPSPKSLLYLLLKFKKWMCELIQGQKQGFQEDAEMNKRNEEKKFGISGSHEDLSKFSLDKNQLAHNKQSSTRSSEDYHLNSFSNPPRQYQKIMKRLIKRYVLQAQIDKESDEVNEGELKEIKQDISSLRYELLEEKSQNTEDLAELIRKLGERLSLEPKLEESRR
# [11] = biological target: Short transient receptor potential channel 6 (Mus musculus) (UniProt Q61143); experiment: activation of mouse TRPC6 channel, confirmation, selectivity assay for TRPC4 activator project, cell-based, HEK293, membrane potential dye, duplicate (AID 434950;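 active = membrane potential signal rise above negative control mean plus 3 SD in both duplicates, also active in the earlier TRPC4 screen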); conditions: HEK293 TRPC6, membrane potential fluorescence, at 10 µM; stronger effect = higher value
# [12] = biological target: Short transient receptor potential channel 6 (Mus musculus) (UniProt Q61143); experiment: TRPC6 potentiation by TRPC4 potentiator hits, confirmation, selectivity assay for TRPC4 potentiator project, HEK293 cells, membrane potential dye, duplicate (AID 434952;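 active = compound raising the membrane signal above positive-control mean plus 3 SD in both repeats, and a primary screen hit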); conditions: HEK293 TRPC6, membrane potential dye fluorescence, at 10 µM, maximal acetylcholine added after compound; stronger effect = higher value
# [13] = biological target: Short transient receptor potential channel 4 (Mus musculus) (UniProt Q9QUQ5); experiment: calcium flux activators in TRPC4/5HT1a cells, counter-screen for TRPC4 activator project, cell-based, second counter screen, HEK293 TRPC4/5HT1a, Fluo-4 (AID 434977;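 active = calcium signal rise above buffer-control mean plus 5 SD in both duplicates, and also a hit in the primary screen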;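 for activation: plate controls were assay buffer for no effect and maximal serotonin response for full effect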); conditions: Fluo-4 calcium flux, at 10 µM; stronger effect = higher value
# [14] = calcium flux inhibitors in TRPC4/5HT1a cells, confirmation, counter-screen for TRPC4 inhibitor project, cell-based, second counter screen, HEK293 TRPC4/5HT1a, Fluo-4 (AID 434978;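 active = primary screen active whose calcium signal fell more than 3 SD beyond the full-serotonin control mean in both duplicate plates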;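 for outcome: serotonin given first at submaximal then at maximal dose after compound preincubation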); conditions: Fluo-4 calcium flux, at 10 µM, serotonin added to trigger calcium flux; stronger effect = higher value
# [15] = tested on: TRPC4 (mouse), co-expressed with 5HT1a in HEK293; experiment: calcium flux potentiators in TRPC4/5HT1a cells, confirmation, counter-screen for TRPC4 potentiator project, cell-based, second counter screen, HEK293 TRPC4/5HT1a, Fluo-4 (AID 434979;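 active = signal rise over 3 SD above mean of control wells given weak agonist, in both repeats and first screen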); conditions: Fluo-4 calcium flux, at 10 µM, serotonin added at its EC20 dose; stronger effect = higher value
# [16] = calcium flux activation in mu-opioid HEK293 cells, confirmation, counter-screen for TRPC4 activator project, cell-based, HEK293 mu-opioid receptor line (AID 449723;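 active = hit in primary screen, with calcium signal over 5 SD above buffer well mean in both duplicates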;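 note: counter screen cells carry the mu-opioid receptor alone and lack TRPC4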); conditions: Fluo-4 calcium fluorescence, at 10 µM; stronger effect = higher value
# [17] = calcium flux enhancement in mu-opioid HEK293 cells, confirmation, counter-screen for TRPC4 allosteric potentiator project, cell-based, HEK293 mu-opioid receptor line (AID 449724;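 active = calcium signal rise more than 3 SD above the low-dose agonist control mean, in both duplicate plates and the primary screen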); conditions: Fluo-4 calcium flux, at 10 µM, compound added before EC20 DAMGO stimulus; stronger effect = higher value
structure (smiles),measurement,setting,value
COc1ccc(CCN(C)C(=O)c2cc(S(=O)(=O)N3CCCCC3)ccc2Cl)cc1OC,outcome,[1],inactive
same,outcome,[2],inactive
same,outcome,[3],inactive
same,outcome,[4],inactive
same,outcome,[5],inactive
same,outcome,[6],inactive
same,outcome,[7],inactive
same,outcome,[8],inactive
same,outcome,[9],inactive
same,outcome,[10],inactive
same,outcome,[11],inactive
same,outcome,[12],inactive
same,outcome,[13],inactive
same,outcome,[14],inactive
same,outcome,[15],inactive
same,outcome,[16],inactive
same,outcome,[17],inactive
N=c1oc2ccc(Cl)cc2cc1C(=O)NC1CCCCCC1,outcome,[1],inactive
same,outcome,[2],inactive
same,outcome,[3],inactive
same,outcome,[4],inactive
same,outcome,[5],inactive
same,outcome,[6],inactive
same,outcome,[7],inactive
same,outcome,[8],inactive
same,outcome,[9],inactive
same,outcome,[10],inactive
same,outcome,[11],inactive
same,outcome,[12],inactive
same,outcome,[13],inactive
same,outcome,[14],inactive
same,outcome,[15],inactive
same,outcome,[16],inactive
same,outcome,[17],inactive
CC(=O)c1c(O)c(C)c(O)c2c1OC1=CC(=O)C(C(C)=O)C(=O)[C@@]12C (stereo not given in full),activation,[1],246% (active)
same,outcome,[2],inactive
same,outcome,[3],inactive
same,outcome,[4],inactive
same,outcome,[5],inactive
same,outcome,[6],inactive
same,outcome,[7],inactive
same,outcome,[8],inactive
same,outcome,[9],inactive
same,outcome,[10],inactive
same,outcome,[11],inactive
same,outcome,[12],inactive
same,activation,[13],20.7% (active)
same,outcome,[14],inactive
same,outcome,[15],inactive
same,activation,[16],43.3% (active)
same,outcome,[17],inactive
Cc1ccc(Nc2ccc(S(=O)(=O)N3CCOCC3)cc2[N+](=O)[O-])cc1C,outcome,[1],inactive
same,outcome,[2],inactive
same,outcome,[3],inactive
same,outcome,[4],inactive
same,outcome,[5],inactive
same,outcome,[6],inactive
same,outcome,[7],inactive
same,outcome,[8],inactive
same,outcome,[9],inactive
same,outcome,[10],inactive
same,outcome,[11],inactive
same,outcome,[12],inactive
same,outcome,[13],inactive
same,outcome,[14],inactive
same,outcome,[15],inactive
same,outcome,[16],inactive
same,outcome,[17],inactive
CSc1ccc(CN(C)C(C)C(=O)NCc2ccccc2)cc1 (stereo not given),outcome,[1],inactive
same,outcome,[2],inactive
same,outcome,[3],inactive
same,outcome,[4],inactive
same,outcome,[5],inactive
same,outcome,[6],inactive
same,outcome,[7],inactive
same,outcome,[8],inactive
same,outcome,[9],inactive
same,outcome,[10],inactive
same,outcome,[11],inactive
same,outcome,[12],inactive
same,outcome,[13],inactive
same,outcome,[14],inactive
same,outcome,[15],inactive
same,outcome,[16],inactive
same,outcome,[17],inactive
Cc1cc(OCCN2CCCC2)ccc1[N+](=O)[O-],outcome,[1],inactive
same,outcome,[2],inactive
same,potentiation,[3],11% (active)
same,potentiation,[4],11% (active)
same,outcome,[5],inactive
same,outcome,[6],inactive
same,outcome,[7],inactive
same,outcome,[8],inactive
same,outcome,[9],inactive
same,outcome,[10],inactive
same,outcome,[11],inactive
same,outcome,[12],inactive
same,outcome,[13],inactive
same,outcome,[14],inactive
same,potentiation,[15],13.9% (active)
same,outcome,[16],inactive
same,outcome,[17],inactive
CC(C)(C)NC(=S)N/N=C\c1ccc(-c2ccc([N+](=O)[O-])cc2)o1,outcome,[1],inactive
same,outcome,[2],inactive
same,outcome,[3],inactive
same,outcome,[4],inactive
same,outcome,[5],inactive
same,outcome,[6],inactive
same,outcome,[7],inactive
same,outcome,[8],inactive
same,outcome,[9],inactive
same,outcome,[10],inactive
same,outcome,[11],inactive
same,"potentiation, percent of control",[12],142% (active)
same,outcome,[13],inactive
same,outcome,[14],inactive
same,potentiation,[15],15.4% (active)
same,outcome,[16],inactive
same,outcome,[17],inactive
Cc1oc(-c2ccc(Cl)cc2)nc1CS(=O)CC(=O)NCCCN(C)C1CCCCC1 (stereo not given),outcome,[1],inactive
same,outcome,[2],inactive
same,outcome,[3],inactive
same,outcome,[4],inactive
same,outcome,[5],inactive
same,outcome,[6],inactive
same,outcome,[7],inactive
same,outcome,[8],inactive
same,outcome,[9],inactive
same,outcome,[10],inactive
same,outcome,[11],inactive
same,outcome,[12],inactive
same,outcome,[13],inactive
same,outcome,[14],inactive
same,outcome,[15],inactive
same,outcome,[16],inactive
same,outcome,[17],inactive
CC(=O)Cc1nsc(NC(=O)c2csc3c2CCCC3)n1,outcome,[1],inactive
same,outcome,[2],inactive
same,outcome,[3],inactive
same,outcome,[4],inactive
same,outcome,[5],inactive
same,outcome,[6],inactive
same,outcome,[7],inactive
same,outcome,[8],inactive
same,outcome,[9],inactive
same,outcome,[10],inactive
same,outcome,[11],inactive
same,outcome,[12],inactive
same,outcome,[13],inactive
same,outcome,[14],inactive
same,outcome,[15],inactive
same,outcome,[16],inactive
same,outcome,[17],inactive
COc1ccccc1N(C(=O)c1snc(C(N)=O)c1N)C(C(=O)NCc1ccccc1)c1ccc(O)cc1 (stereo not given),outcome,[1],inactive
same,outcome,[2],inactive
same,outcome,[3],inactive
same,outcome,[4],inactive
same,inhibition,[5],91% (active)
same,inhibition,[6],51% (active)
same,outcome,[7],inactive
same,outcome,[8],inactive
same,outcome,[9],inactive
same,outcome,[10],inactive
same,outcome,[11],inactive
same,outcome,[12],inactive
same,outcome,[13],inactive
same,inhibition,[14],26.4% (active)
same,outcome,[15],inactive
same,outcome,[16],inactive
same,outcome,[17],inactive
COc1ccc(C(=O)NNC(=O)CN2CCC(n3nnc4cc(C)ccc43)CC2)cc1,outcome,[1],inactive
same,outcome,[2],inactive
same,potentiation,[3],15% (active)
same,potentiation,[4],28% (active)
same,outcome,[5],inactive
same,outcome,[6],inactive
same,outcome,[7],inactive
same,outcome,[8],inactive
same,outcome,[9],inactive
same,outcome,[10],inactive
same,outcome,[11],inactive
same,outcome,[12],inactive
same,outcome,[13],inactive
same,outcome,[14],inactive
same,outcome,[15],inactive
same,outcome,[16],inactive
same,outcome,[17],inactive
NNc1ccc(Cc2ccc(Cl)cc2Cl)nn1,outcome,[1],inactive
same,outcome,[2],inactive
same,outcome,[3],inactive
same,outcome,[4],inactive
same,outcome,[5],inactive
same,outcome,[6],inactive
same,outcome,[7],inactive
same,outcome,[8],inactive
same,outcome,[9],inactive
same,outcome,[10],inactive
same,outcome,[11],inactive
same,outcome,[12],inactive
same,outcome,[13],inactive
same,outcome,[14],inactive
same,potentiation,[15],15.2% (active)
same,outcome,[16],inactive
same,outcome,[17],inactive
COc1ccc(CC2(CO)CCN(C/C=C/c3ccccc3OC)CC2)cc1,outcome,[1],inactive
same,outcome,[2],inactive
same,outcome,[3],inactive
same,outcome,[4],inactive
same,inhibition,[5],79% (active)
same,outcome,[6],inactive
same,outcome,[7],inactive
same,outcome,[8],inactive
same,outcome,[9],inactive
same,outcome,[10],inactive
same,outcome,[11],inactive
same,outcome,[12],inactive
same,outcome,[13],inactive
same,inhibition,[14],33.5% (active)
same,outcome,[15],inactive
same,outcome,[16],inactive
same,outcome,[17],inactive
O=c1[nH][nH]c(-c2ccccc2)c1C=Nc1ccc(F)cc1F,outcome,[1],inactive
same,outcome,[2],inactive
same,outcome,[3],inactive
same,potentiation,[4],119% (active)
same,outcome,[5],inactive
same,outcome,[6],inactive
same,outcome,[7],inactive
same,outcome,[8],inactive
same,outcome,[9],inactive
same,outcome,[10],inactive
same,outcome,[11],inactive
same,outcome,[12],inactive
same,outcome,[13],inactive
same,outcome,[14],inactive
same,potentiation,[15],86% (active)
same,outcome,[16],inactive
same,outcome,[17],inactive
CCCCCCc1cc2cc(-c3nnc(-c4cc(OC)c(OC)c(OC)c4)o3)c(=O)oc2cc1O,outcome,[1],inactive
same,outcome,[2],inactive
same,outcome,[3],inactive
same,potentiation,[4],37% (active)
same,outcome,[5],inactive
same,outcome,[6],inactive
same,outcome,[7],inactive
same,outcome,[8],inactive
same,outcome,[9],inactive
same,outcome,[10],inactive
same,outcome,[11],inactive
same,outcome,[12],inactive
same,outcome,[13],inactive
same,outcome,[14],inactive
same,potentiation,[15],16.1% (active)
same,outcome,[16],inactive
same,activation,[17],4130% (active)
